Hits are enriched below; roughly 3.3% of the tested compounds scored in any of these assays.
AmpC no deterg – blocks E. coli AmpC beta-lactamase in detergent-free assay. P00811. AmpC nitrocefin hydrolysis, absorbance 480 nm, 0.0001% Triton. Potency, µM (doses to about 57.1 µM), most hits filed as inhibitors. 330,000 tested, 0.52% active. AID 485341; further: nearly all actives have a fitted effect of over 20% in size
Target sequence (P00811 whole entry, looked up): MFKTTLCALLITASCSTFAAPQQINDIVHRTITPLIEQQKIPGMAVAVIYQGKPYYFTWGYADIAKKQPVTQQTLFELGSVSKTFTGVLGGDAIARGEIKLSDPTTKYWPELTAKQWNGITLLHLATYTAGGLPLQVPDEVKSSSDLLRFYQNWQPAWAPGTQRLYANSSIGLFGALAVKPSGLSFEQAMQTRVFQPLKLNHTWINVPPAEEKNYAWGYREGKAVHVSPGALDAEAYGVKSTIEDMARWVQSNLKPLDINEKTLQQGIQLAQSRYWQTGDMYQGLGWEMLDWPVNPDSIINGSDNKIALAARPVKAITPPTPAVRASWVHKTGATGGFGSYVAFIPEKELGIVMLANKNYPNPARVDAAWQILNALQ
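AmpC (5.3 nM in the dispensed reagent) in 20 mM phosphate pH 7.0 with 0.01% (detergent screen) or 0.0001% Triton X-100 was preincubated with compounds for 15 min at room temperature. Nitrocefin was then added from an 800 uM solution, and hydrolysis was followed at 480 nm.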
Sm TGR block – inhibitors of Schistosoma mansoni thioredoxin glutathione reductase | Potency, µM (titrated, usually from 114 µM), most hits filed as inhibitors | 360,000 tested, 3% active | purified TGR, DTNB reduction, TNB absorbance 405 nm | Q962Y6; further: nearly all actives have a fitted effect of over 60% in size
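First, TGR (20 nM dispensed) and NADPH were mixed with compound. Second, a 15 min room-temperature incubation followed. Third, further NADPH and then DTNB were added to start the reaction. Finally, TNB absorbance was monitored kinetically.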
AmpC inh detg – AmpC beta-lactamase inhibition with detergent present; AID 485294; AmpC hydrolysis of nitrocefin, absorbance 480 nm, 0.01% Triton; P00811; Potency, µM (doses to about 114 µM), usual class: inhibitors; 370,000 tested, 0.041% active; further: nearly all actives have a fitted effect of over 25% in size
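20 mM phosphate pH 7.0 + 0.01% (detergent screen) or 0.0001% Triton X-100; 5.3 nM AmpC reagent; cpd preinc 15 min RT; nitrocefin (800 uM stock) to start; A480 q20 s × 4 min; Activity was normalised to no-enzyme and no-compound control wells.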
Large screens that a line does not name were inactive. The call rests on the fitted dose curve; in most records, active means well fitted curve in the direction sought with a large enough effect; inconclusive means small, poorly fitted or top-dose-only effect, or another doubt; inactive means no such curve, though single readings can be large; an effect the other way counts as inactive or inconclusive.

O=C(/C=C/c1ccc([N+](=O)[O-])s1)N1CCCCC1	Sm TGR block 20µM, AmpC inh detg inconclusive
CCOC(=O)c1cc2c(=O)n3ccccc3nc2n(Cc2ccco2)c1=NC(=O)c1ccccc1OCC	Sm TGR block inconclusive
Cc1cc(C)cc(N2C(=O)CC(Cn3nc(C)cc3C)C2=O)c1 (stereo unspecified)	none
CC(=O)NC(=C(Cl)Cl)S(=O)(=O)c1ccccc1	Sm TGR block inconclusive, AmpC inh detg inconclusive
Cc1ccc2nc(N=C(N)N)nc(C)c2c1	AmpC no deterg 10µM
COc1ccc(NC(=O)C/C(C)=N/NC(=O)c2ccccn2)c(OC)c1	none
CCOc1ccc(CCNC(=O)CS(=O)Cc2nc(-c3ccc(OC)c(OC)c3)oc2C)cc1OCC (stereo unspecified)	Sm TGR block 50µM
O=C(c1ccco1)N1CCN(C(=O)c2cc(-c3ccccn3)nc3ccccc23)CC1	Sm TGR block 35µM
Cc1ccc(C[C@H](C(=O)O)N2C(=O)c3ccc(C(=O)O)cc3C2=O)cc1	AmpC inh detg inconclusive
CCOc1ccc(-c2cn(-c3cccc(SC)c3)c(=O)[nH]2)cc1	AmpC no deterg 35µM
Cc1ccc(-n2nc(-c3ccco3)cc2C(=O)O)c(C)c1	Sm TGR block 11µM
CCNc1sc(C(=O)c2cccs2)c(N)c1-c1nc2ccccc2s1	none
CCCN1CCC(=O)N([C@H](CSc2ccccc2)c2ccccc2)CC1	Sm TGR block 39.8µM
COc1ccc(C(=O)N/N=C\c2ccoc2)cc1	none
COc1cc(CN2CCc3ccc(NC(=O)CCc4ccccc4OC)cc3C2)ccc1O	Sm TGR block 13µM
CCOC(=O)c1ccc(NC(=O)c2ccc(NC(=O)c3ccccc3)cc2)cc1	none
O=c1[nH]c2cc3c(cc2cc1CN(Cc1cccnc1)Cc1nnnn1Cc1ccco1)OCCO3	Sm TGR block 14µM, AmpC inh detg inconclusive
Cc1ccc(N2C(=O)CC(Cc3cccc(C)c3)C2=O)cc1 (stereo unspecified)	none
CC(OC(=O)CN1C(=O)c2ccccc2C1=O)C(=O)NC1CCCCC1 (stereo unspecified)	none
NC(=O)c1sc2nnc(-c3ccccc3)c(-c3ccccc3)c2c1N	none
Cn1c(=O)n(CC(=O)O)c(=O)c2c1nc1n2CCCN1c1ccc(Cl)cc1	none (no result: AmpC no deterg)
CC1CN(C(=O)C(c2ccccc2)c2ccccc2)CC(C)O1 (stereo unspecified)	AmpC inh detg inconclusive
CC(C)[n+]1ccn(C2=C([O-])c3ccccc3C(=O)/C2=N\S(=O)(=O)c2ccccc2)c1	Sm TGR block 44.7µM
CC1=CC(C)(C)N2C(=O)C(=Nc3ccc(O)cc3)c3cccc1c32	Sm TGR block 10µM
COc1ccccc1CN1C2CCCC1CC(NC(=O)/C=C/c1ccccc1)C2 (stereo unspecified)	none
COc1ccc(-c2nc(CS(=O)CC(=O)NCCc3ccc(Cl)cc3)c(C)o2)cc1OC (stereo unspecified)	Sm TGR block inconclusive (no result: AmpC no deterg)
CCOc1ccc(N2CC(C(=O)Nc3nnc(Cc4ccccc4)s3)CC2=O)cc1 (stereo unspecified)	none
C=CCc1cc(/C=C2/NC(=O)NC2=O)cc(OCC)c1O	Sm TGR block 50µM
O=C(c1ccco1)N1CCN(C(=O)c2cc(Cl)nc3ccccc23)CC1	AmpC inh detg inconclusive
COCC(C)n1c(C)cc(C(=O)CSc2nnnn2C2CCCC2)c1C (stereo unspecified)	none
O=C1CS(=O)(=O)N(Cc2cccc(F)c2)c2ccc(Br)cc21	none
Cc1cc(C)cc(N2C(=O)CC(c3ccccc3)CC2=O)c1	none
CC1(C)Cc2c(C#N)c(NCC3CCCO3)nc(-c3ccco3)c2CO1 (stereo unspecified)	Sm TGR block 4.5µM
Cc1ccc(NC(=O)Cn2c(=O)c3ccccc3n3nncc23)cc1	none (no result: AmpC no deterg)
NC(=S)N/N=C/c1ncc(C(F)(F)F)cc1Cl	none
CCN1CCN(Cc2c(O)ccc3c2O/C(=C\c2ccccc2)C3=O)CC1	Sm TGR block 45µM
O=C(/C=C/c1ccco1)N(Cc1ccccc1)C1CCS(=O)(=O)C1 (stereo unspecified)	Sm TGR block 3.16µM
O=C(Nc1cccc(Cl)c1)Nc1cccc(Cl)c1	none
COc1cccc(NC(=O)C2CCN(S(=O)(=O)c3cccc4nonc34)CC2)c1	none (no result: AmpC no deterg)
COC(=O)N/N=C(\C)c1ccc(OC(F)F)cc1OC(F)F	none
O=C(CS(=O)(=O)c1c[nH]c2ccccc12)Nc1ccc(F)cc1	none
COc1ccc2cc(CCNS(=O)(=O)c3ccc(NC(C)=O)cc3)c(=O)[nH]c2c1	none
CCCN(CCC)CCNC(=O)CS(=O)Cc1nc(-c2ccc(OC)c(OC)c2)oc1C (stereo unspecified)	none (no result: AmpC no deterg)
NC(=O)C1CCN(C(=O)CC2(CC(=O)O)CCCCC2)CC1	none
COc1ccc(S(=O)(=O)n2nc(OC(=O)c3ccncc3)cc2N)cc1	Sm TGR block 5.01µM
O=C(C1=C[C@@H](c2ccc(C(F)(F)F)cc2)C[C@@H](OCc2ccc(CO)cc2)O1)N1CCN(Cc2ccccc2)CC1	Sm TGR block 35µM
